Structures can show the parent of a compound that is named as a salt.
tested on: Danio rerio larvae (5 dpf); assay: startle (activity period 16 minus period 15, 20-s interval sound) minus DMSO control (percentage points); higher = stronger startle response than DMSO larvae; settings: 10 µM; exposure time: 3 h pre-incubation + 3 h imaging
Protocol: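 Wild-type 5 dpf zebrafish larvae (n=48 per drug, 96-well plates, 28.5 °C) were exposed to Tocris FDA-approved library compounds at 10 µM (0.1% DMSO) for 3 h before and 3 h during imaging. Images were taken every 6 s during visual (moving coloured lines) and acoustic stimuli, and larvae were tracked with the DeepLabCut-based Z-LaP Tracker. Each behavioural measure is the treated-group mean minus the DMSO vehicle control mean (n=844), in percentage points. This mapping covers compounds with 4-character plate codes.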

Compound | startle
CC(C)c1nc(CN(C)C(=O)N[C@H](C(=O)N[C@@H](Cc2ccccc2)C[C@H](O)[C@H](Cc2ccccc2)NC(=O)OCc2cncs2)C(C)C)cs1 [Ritonavir] | 1.44
COc1ccc([C@@H]2Sc3ccccc3N(CCN(C)C)C(=O)[C@@H]2OC(C)=O)cc1 [Diltiazem hydrochloride] | 1.21
O=c1[nH]c(=O)n([C@H]2C[C@H](O)[C@@H](CO)O2)cc1C(F)(F)F [Trifluorothymidine] | 1.59
CC[C@H](C)C(=O)O[C@H]1C[C@@H](C)C=C2C=C[C@H](C)[C@H](CC[C@@H]3C[C@@H](O)CC(=O)O3)[C@H]21 [Lovastatin] | -1.2
Nc1ncn([C@@H]2O[C@H](CO)[C@@H](O)[C@H]2O)c(=O)n1 [5-Azacytidine] | 2.79
CCCCCOC(=O)Nc1nc(=O)n([C@@H]2O[C@H](C)[C@@H](O)[C@H]2O)cc1F [Capecitabine] | 1.06
CCOC(=O)c1ncn2c1CN(C)C(=O)c1cc(F)ccc1-2 [Flumazenil] | -0.637
Brc1c(NC2=NCCN2)ccc2nccnc12 | -5.57
Cc1cccc(CN2CCN(C(c3ccccc3)c3ccc(Cl)cc3)CC2)c1 (stereo not given) [Meclizine dihydrochloride] | -7.54
CC(C)(C(=O)c1cccnc1)c1cccnc1 [Metyrapone] | -0.289
Cc1cccc(C)c1OCC(C)N (stereo not given) [Mexiletine hydrochloride] | 0.959
CC(C)c1ccc2oc3nc(N)c(C(=O)O)cc3c(=O)c2c1 [Amlexanox] | 2.27
CS(=O)(=O)CCNCc1ccc(-c2ccc3ncnc(Nc4ccc(OCc5cccc(F)c5)c(Cl)c4)c3c2)o1 [Lapatinib] | -0.148
Clc1ccccc1C(c1ccccc1)(c1ccccc1)n1ccnc1 [Clotrimazole] | 4.43
C[C@@H](O[C@H]1OCCN(Cc2n[nH]c(=O)[nH]2)[C@H]1c1ccc(F)cc1)c1cc(C(F)(F)F)cc(C(F)(F)F)c1 [Aprepitant] | -6.24
Cc1ccccc1C(=O)Nc1ccc(C(=O)N2CCCC(O)c3cc(Cl)ccc32)c(C)c1 (stereo not given) [Tolvaptan] | 4.33
CCCc1nc(C(C)(C)O)c(C(=O)O)n1Cc1ccc(-c2ccccc2-c2nnn[nH]2)cc1 [Olmesartan] | 8.5
CC(=O)Oc1ccccc1C(=O)O [Aspirin] | -4
Cc1nc(-c2ccc(OCC(C)C)c(C#N)c2)sc1C(=O)O [Febuxostat] | 3.79
O=C(O)CCCc1ccccc1 [Sodium 4-Phenylbutyrate] | -5.61

Compound | startle
Nc1ncn([C@H]2C[C@H](O)[C@@H](CO)O2)c(=O)n1 [Decitabine] | -1.27
Cc1cn([C@H]2C=C[C@@H](CO)O2)c(=O)[nH]c1=O [Stavudine] | 0.235
CCCCCCCCc1ccc(CCC(N)(CO)CO)cc1 | -6.92
CCOc1nc2cccc(C(=O)O)c2n1Cc1ccc(-c2ccccc2-c2noc(=O)[nH]2)cc1 [Azilsartan] | 3.25
CO[C@H]1/C=C/O[C@@]2(C)Oc3c(C)c(O)c4c(O)c(c5c(nc6cc(C)ccn65)c4c3C2=O)NC(=O)/C(C)=C\C=C\[C@H](C)[C@H](O)[C@@H](C)[C@@H](O)[C@@H](C)[C@H](OC(C)=O)[C@@H]1C [Rifaximin] | 1.18
CN1CC[C@@H](NC(=O)Nc2ccc(C#N)cc2)C[C@@H]1c1nc2ccccc2[nH]1 | -4.15
CCOc1ccccc1OCCN[C@H](C)Cc1ccc(OC)c(S(N)(=O)=O)c1 [Tamsulosin hydrochloride] | 1.92
CN(C)CCc1c[nH]c2ccc(Cn3cncn3)cc12 [Rizatriptan benzoate] | 4.04
C[C@]12CC[C@@H]3c4ccc(O)cc4C[C@@H](CCCCCCCCC[S+]([O-])CCCC(F)(F)C(F)(F)F)[C@H]3[C@@H]1CC[C@@H]2O (stereo not given in full) | -0.0663
Cc1ccc(-c2cc(C(F)(F)F)nn2-c2ccc(S(N)(=O)=O)cc2)cc1 [Celecoxib] | -8.09
O=C(c1ccc(OCCN2CCCCC2)cc1)c1c(-c2ccc(O)cc2)sc2cc(O)ccc12 [Raloxifene hydrochloride] | 2.55
CN1CCC[C@@H]1Cc1c[nH]c2ccc(CCS(=O)(=O)c3ccccc3)cc12 [Eletriptan hydrobromide] | 0.814
CC(C)c1nc(N(C)S(C)(=O)=O)nc(-c2ccc(F)cc2)c1/C=C/[C@@H](O)C[C@@H](O)CC(=O)O [Rosuvastatin calcium] | -0.514
O=C(O[C@@H]1C[C@@H]2C[C@H]3C[C@H](C1)N2CC3=O)c1c[nH]c2ccccc12 [Dolasetron mesylate] | 0.504
CN1CCC[C@@H]1CCO[C@](C)(c1ccccc1)c1ccc(Cl)cc1 [Clemastine fumarate] | -7.64
CC(C)N(CCCCOCC(=O)NS(C)(=O)=O)c1cnc(-c2ccccc2)c(-c2ccccc2)n1 [Selexipag] | 1.3
CC(C)(C#N)c1cc(Cn2cncn2)cc(C(C)(C)C#N)c1 [Anastrozole] | -0.0231
COc1ccc(-c2ccc3cc(C(=O)O)ccc3c2)cc1C12CC3CC(CC(C3)C1)C2 [Adapalene] | -0.788
CN(CCOc1ccc(CC2SC(=O)NC2=O)cc1)c1ccccn1 (stereo not given) [Rosiglitazone] | -1.31
OC(CNCC(O)C1CCc2cc(F)ccc2O1)C1CCc2cc(F)ccc2O1 (stereo not given) [Nebivolol hydrochloride] | -4.81

Source: the supplement of paper PMC9950053
